Drawing on PubChem BioAssay, this text covers composite z-score and z-score for 17 molecules.

The source made the active and inactive calls.

Assay [1] can be described thus: small molecules captured by biotinylated probe aFSTL3 – biochemical, small-molecule microarray, fluorescence 635/667, stem cell growth factor project, primary screen (AID 1064).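 Note: measures binding of the biotinylated anti-FSTL3 antibody to printed compounds.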 The following applies: higher = more signal.
Assay [2] can be described thus: binders from COS7 lysate, DM2A8 probe, primary screen, torsin A project, cell lysate, small-molecule microarray, fluorescence 635/667 (AID 1065). The following applies: higher = more signal, COS7 lysate expressing mutant human TOR1A.
Assay [3] can be described thus: small molecules captured by biotinylated probe aFGF2 – biochemical, small-molecule microarray, fluorescence 635/667, stem cell growth factor project, primary screen (AID 1067).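 Note: measures binding of biotinylated aFGF2 protein to printed compounds on slides; z-score merges feature fluorescence and signal-to-noise across triplicate slides.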 To be noted: higher = more signal.
Assay [4] can be described thus: small molecules captured by biotinylated probe aFGF10 – biochemical, small-molecule microarray, fluorescence 635/667, stem cell growth factor project, primary screen (AID 1071).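 Note: score merges 667 nm spot intensity and signal to noise from triplicate slides.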 The following applies: higher = more signal.
In assay [5] the target is Neurogenic locus notch homolog protein 2 (Homo sapiens) (UniProt Q04721). The experiment in a line: small molecules binding Notch2 protein – biochemical, small-molecule microarray, 635 nm fluorescence, stem cell growth factors, primary screen (AID 1073). The following applies: higher = more signal.
Assay [6] concerns the target Pro-neuregulin-1, membrane-bound isoform (Homo sapiens) (UniProt Q02297). The experiment in a line: small molecules binding neuregulin-1 protein – biochemical, small-molecule microarray, fluorescence 635/667, psychiatric disease protein project, primary screen (AID 1075).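 Note: score combines 667 nm spot fluorescence with signal to noise.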 The following applies: NRG1 binding, 635 nm fluorescence, higher = more signal.
The test system of assay [7] is Neuregulin-1 EGF-like domain. The assay can be described thus: small molecules binding NRG1 EGF domain – biochemical, small-molecule microarray, 635 nm fluorescence, primary screen (AID 1081).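 Note: binding of the protein to compounds printed on small-molecule microarray slides.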 The following applies: higher = more signal.
A short description of assay [8]: FRG1 expression reporter modulators in myotubes – cell-based, C2C12 myotubes, firefly/Renilla luciferase, luminescence, FRG1 inhibition for FSHD, primary screen (AID 1084). The following applies: FRG1 promoter luciferase, higher = more signal, called active from +8 up or from −8 down.
Assay [9] is described as follows: small molecules captured by biotinylated probe aFST – biochemical, small-molecule microarray, fluorescence 635/667, stem cell growth factor project, primary screen (AID 1086).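 Note: score merges 667 nm fluorescence with signal-to-noise of each printed compound spot.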 The following applies: higher = more signal.
Assay [10] in a line: binders of probe aHhip on microarray, primary screen, stem cell growth factor project, biochemical, small-molecule microarray, fluorescence 635/667 (AID 1087).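 Note: score merges spot fluorescence at 667nm with spot signal to noise ratio.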 To be noted: higher = more signal.

Sequence of Neurogenic locus notch homolog protein 2 (Homo sapiens) (Q04721 whole entry, looked up, canonical isoform): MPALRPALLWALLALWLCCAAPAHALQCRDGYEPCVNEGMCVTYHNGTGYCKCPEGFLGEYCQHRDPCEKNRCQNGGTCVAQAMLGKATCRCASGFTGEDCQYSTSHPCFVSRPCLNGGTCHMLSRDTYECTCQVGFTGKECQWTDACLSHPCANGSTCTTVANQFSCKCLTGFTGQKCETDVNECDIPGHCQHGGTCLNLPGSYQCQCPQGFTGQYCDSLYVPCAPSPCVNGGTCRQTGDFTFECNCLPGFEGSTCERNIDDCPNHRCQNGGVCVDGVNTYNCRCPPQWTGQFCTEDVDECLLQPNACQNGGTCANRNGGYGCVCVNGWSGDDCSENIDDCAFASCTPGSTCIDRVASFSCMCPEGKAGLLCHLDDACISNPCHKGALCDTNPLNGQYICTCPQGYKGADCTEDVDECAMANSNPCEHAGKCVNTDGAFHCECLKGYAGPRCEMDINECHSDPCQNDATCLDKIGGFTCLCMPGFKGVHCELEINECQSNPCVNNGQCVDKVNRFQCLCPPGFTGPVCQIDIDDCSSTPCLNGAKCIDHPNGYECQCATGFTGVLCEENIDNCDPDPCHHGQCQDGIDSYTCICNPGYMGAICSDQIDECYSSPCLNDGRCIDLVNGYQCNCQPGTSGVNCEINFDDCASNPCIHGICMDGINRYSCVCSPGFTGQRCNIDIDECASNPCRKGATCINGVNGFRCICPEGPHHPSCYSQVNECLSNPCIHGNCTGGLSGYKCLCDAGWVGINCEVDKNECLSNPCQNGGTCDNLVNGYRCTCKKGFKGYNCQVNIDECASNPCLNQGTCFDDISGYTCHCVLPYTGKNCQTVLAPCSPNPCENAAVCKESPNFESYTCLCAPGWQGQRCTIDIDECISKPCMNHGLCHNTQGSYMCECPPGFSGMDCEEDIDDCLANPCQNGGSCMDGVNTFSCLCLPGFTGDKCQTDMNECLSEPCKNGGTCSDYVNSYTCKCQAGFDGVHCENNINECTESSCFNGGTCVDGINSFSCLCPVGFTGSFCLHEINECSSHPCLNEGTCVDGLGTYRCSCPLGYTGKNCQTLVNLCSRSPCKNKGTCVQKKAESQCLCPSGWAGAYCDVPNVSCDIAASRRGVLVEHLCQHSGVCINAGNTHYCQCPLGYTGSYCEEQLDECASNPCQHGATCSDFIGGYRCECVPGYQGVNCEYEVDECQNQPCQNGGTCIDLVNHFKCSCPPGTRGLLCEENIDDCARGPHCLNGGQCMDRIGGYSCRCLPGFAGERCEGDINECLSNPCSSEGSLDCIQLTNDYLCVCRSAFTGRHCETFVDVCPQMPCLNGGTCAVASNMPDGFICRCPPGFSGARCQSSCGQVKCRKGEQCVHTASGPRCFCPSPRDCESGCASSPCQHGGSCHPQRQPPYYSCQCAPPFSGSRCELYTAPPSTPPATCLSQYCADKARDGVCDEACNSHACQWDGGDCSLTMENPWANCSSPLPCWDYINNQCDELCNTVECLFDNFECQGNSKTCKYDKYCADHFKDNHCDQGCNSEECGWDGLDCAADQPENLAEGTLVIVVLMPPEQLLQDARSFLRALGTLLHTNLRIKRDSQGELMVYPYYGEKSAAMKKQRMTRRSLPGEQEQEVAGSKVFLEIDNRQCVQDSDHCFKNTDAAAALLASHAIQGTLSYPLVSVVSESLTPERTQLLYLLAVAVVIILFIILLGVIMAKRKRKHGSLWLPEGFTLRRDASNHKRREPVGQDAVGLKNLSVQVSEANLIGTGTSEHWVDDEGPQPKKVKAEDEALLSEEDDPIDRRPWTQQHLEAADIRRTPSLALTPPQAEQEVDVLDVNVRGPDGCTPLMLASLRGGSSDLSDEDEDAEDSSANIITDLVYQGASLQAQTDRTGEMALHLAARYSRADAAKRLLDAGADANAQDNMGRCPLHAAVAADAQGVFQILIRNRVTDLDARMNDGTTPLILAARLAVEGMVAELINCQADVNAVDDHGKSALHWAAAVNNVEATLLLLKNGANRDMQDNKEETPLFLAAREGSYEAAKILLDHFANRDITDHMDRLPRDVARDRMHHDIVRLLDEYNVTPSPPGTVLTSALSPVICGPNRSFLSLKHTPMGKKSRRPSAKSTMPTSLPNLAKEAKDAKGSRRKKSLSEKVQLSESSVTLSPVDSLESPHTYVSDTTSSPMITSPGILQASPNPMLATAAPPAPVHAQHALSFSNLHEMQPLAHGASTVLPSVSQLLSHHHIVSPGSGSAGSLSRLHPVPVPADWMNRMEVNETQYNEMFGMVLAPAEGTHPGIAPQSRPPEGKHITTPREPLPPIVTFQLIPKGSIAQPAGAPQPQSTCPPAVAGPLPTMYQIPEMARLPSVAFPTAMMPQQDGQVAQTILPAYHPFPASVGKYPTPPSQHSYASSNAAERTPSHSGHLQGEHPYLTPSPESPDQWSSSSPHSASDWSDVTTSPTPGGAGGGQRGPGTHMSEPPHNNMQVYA
Sequence of Pro-neuregulin-1, membrane-bound isoform (Homo sapiens) (Q02297 whole entry, looked up, the tested form may be a part, canonical isoform): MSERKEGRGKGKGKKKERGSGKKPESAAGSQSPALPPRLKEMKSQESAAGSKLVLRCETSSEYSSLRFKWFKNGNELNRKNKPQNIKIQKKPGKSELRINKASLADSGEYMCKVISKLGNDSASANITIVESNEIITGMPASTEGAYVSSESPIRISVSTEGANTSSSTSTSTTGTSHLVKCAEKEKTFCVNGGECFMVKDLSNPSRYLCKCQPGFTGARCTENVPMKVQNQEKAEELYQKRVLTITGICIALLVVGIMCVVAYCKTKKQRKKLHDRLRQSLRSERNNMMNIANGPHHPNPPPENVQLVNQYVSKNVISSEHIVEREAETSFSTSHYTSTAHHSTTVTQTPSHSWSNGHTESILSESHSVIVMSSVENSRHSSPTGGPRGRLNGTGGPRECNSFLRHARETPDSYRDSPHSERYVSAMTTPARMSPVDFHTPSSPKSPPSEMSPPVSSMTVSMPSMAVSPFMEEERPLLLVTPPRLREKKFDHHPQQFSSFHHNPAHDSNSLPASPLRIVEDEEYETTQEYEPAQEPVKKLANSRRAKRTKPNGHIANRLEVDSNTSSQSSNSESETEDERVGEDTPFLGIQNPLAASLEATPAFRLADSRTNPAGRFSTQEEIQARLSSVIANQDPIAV

For `C=CC[C@H](OC(=O)Nc1ccc(SC)cc1)c1ccc(O)c(F)c1`, the composite z-score in assay [1] is 0.57; in [2], 0.274; in [3] it was -0.102; in [4], -0.575; in [5], -1.19; in assay [6] it was 0.659. Also, the composite z-score in assay [7] is 1.07; in assay [9] it was -0.512; in assay [10], -0.156. In addition, in assay [8], the z-score is 8.09 (active).

As for `O=C1OC[C@@H](c2ccccc2)n2cc(/C=C/c3ccccc3)cc21`, the composite z-score in [1] was 0.0087; in assay [2], -0.382; in assay [3], -0.178; in assay [4], -0.162; in [5], -0.924; in [6], 0.895. In addition, the composite z-score is 0.132 in assay [7], -0.503 in assay [9] and -0.306 in assay [10]. The z-score in assay [8] was -0.144 (inactive).

Regarding `Cc1ccc(S[C@]2(C(=O)NCc3ccccc3)CC(=O)N(Cc3ccccc3Cl)[C@@H]2c2ccc(CO)cc2)cc1`, the composite z-score in [1] is 1.05; in [2], -0.363; in assay [3], -0.0639; in assay [4], 0.0799; in assay [5], -0.331; in [6], 1.26. Further, the figures for the composite z-score in assay [7], in [9] and in [10] were 0.79, -0.603 and -0.353, respectively. In addition, the z-score in assay [8] was -3.18 (inactive).

Turning to `C=CCNC(=O)[C@@H]1[C@H]2C(=O)O[C@H](c3ccccc3)[C@H](c3ccccc3)N2[C@H](c2ccc(OCCO)cc2)[C@@]12C(=O)Nc1ccc(C#CC3=CCCCC3)cc12`, the composite z-score in assay [1] is -0.607; in [2] it was 0.308; in assay [3], -0.0442; in [4], 0.924; in assay [5], 1.02; in assay [6], 1.28. For the same molecule, the composite z-score in assay [7] was 1.29; in assay [9] it was 0.597; in assay [10], -0.186. Besides, the z-score in [8] is -0.138 (inactive).

In the case of `CN(C)CCCCCCNC(=O)[C@@H]1C[C@@H]2C(=O)N[C@@H](CCCC[N+](C)(C)C)C(=O)N2[C@@H]1c1cccc(OCCO)c1`, the composite z-score was 0.516 in assay [1]; 0.869 in [2]; -0.0707 in [3]; -0.431 in [4]; -0.558 in assay [5]; -0.538 in assay [6]. Moreover, the composite z-score in assay [7] was 0.801; in [9], -0.516; in [10] it was -0.333. The z-score in [8] is 3.98 (inactive).

`CCCCC(=C=CC[C@H](O)c1ccccc1OCCO)CCO`: the composite z-score in assay [1] is -0.121; in assay [2], -0.46; in assay [3], -0.0579; in assay [4], 0.656; in assay [5] it was -0.543; in assay [6] it was 1.4. For the same molecule, the composite z-score was 0.787 in assay [7], -0.299 in [9] and 0.0749 in assay [10]. Also, in [8], the z-score is 0.125 (inactive).

`C=CCNC(=O)[C@@H]1[C@H]2C(=O)O[C@H](c3ccccc3)[C@H](c3ccccc3)N2[C@H](c2ccc(OCCO)cc2)[C@@]12C(=O)Nc1ccc(C#CCNC(N)=O)cc12`: the composite z-score in [1] is 0.18; in assay [2] it was -0.262; in assay [3], -0.22; in [4], 0.169; in [5] it was -1.01; in [6], 0.43. The composite z-score in [7] is 0.184; in assay [9], 0.675; in assay [10] it was -0.191. The z-score in [8] was 0.243 (inactive).

Turning to `CN1C(=O)C2C(C1=O)C1C=C(CCCO)C2C(C2CC2)N1C` (stereo not given), the composite z-score in [1] is 0.227; in assay [2], -0.144; in assay [3], 0.078; in assay [4], 0.333; in assay [5] it was 0.196; in [6] it was 0.496. Moreover, the figures for the composite z-score in assay [7], in [9] and in assay [10] were 0.625, -0.196 and -0.385, respectively. Also, the z-score in assay [8] is -0.818 (inactive).

As to `CCOC(=O)C[C@H]1[C@H](OC(=O)Cc2ccc3c(c2)OCO3)[C@@H](NC(=O)CC(C)C)c2cc(OCCCO)ccc2N1C(=O)c1ccc2ccccc2n1`, the composite z-score in [1] is -0.306; in assay [2] it was 1.01; in assay [3], 0.0435; in assay [4], 0.43; in assay [5] it was 0.834; in [6] it was 1.01. The results for the composite z-score in [7], in assay [9] and in assay [10] were 0.518, 0.376 and -0.344, respectively. For the same molecule, in assay [8], the z-score was -3.21 (inactive).

As to `CC(C)C[C@@H]1NC(=O)[C@H]2C[C@@H](C(=O)O)[C@@H](c3cccc(OCCO)c3)N2C1=O`, the composite z-score in [1] is 0.885; in assay [2], 1.76; in assay [3], -0.083; in [4], -0.0367; in [5] it was -0.26; in assay [6], 1.61. The composite z-score is 1.48 in [7], 0.108 in assay [9] and 0.129 in [10]. Further, the z-score in [8] is 7.43 (inactive).

In the case of `COc1cccc(C)c1NC(=O)O[C@H]1[C@H](OC(=O)Nc2ccccc2)[C@@H](OC(=O)Nc2ccccc2)[C@@H](OC)O[C@@H]1CO`, the composite z-score was -0.0439 in assay [1]; 0.639 in [2]; 0.0811 in assay [3]; 1.06 in assay [4]; 1.48 in assay [5]; 1.81 in assay [6]. For the same molecule, the composite z-score in assay [7] was 1.46; in assay [9] it was 0.837; in [10], 0.149. Besides, the z-score in assay [8] was 0.91 (inactive).

For the molecule `COCCOC(=O)N1C(=O)[C@@]2(c3cc(C#CCCO)ccc31)[C@H](C(=O)N1CCN(c3ncccn3)CC1)[C@H]1C(=O)O[C@H](c3ccccc3)[C@H](c3ccccc3)N1[C@@H]2c1ccc(OCCO)cc1`, the composite z-score is -0.372 in assay [1]; 0.713 in [2]; 0.0001 in assay [3]; 0.641 in assay [4]; 0.718 in assay [5]; 1.53 in assay [6]. The results for the composite z-score in assay [7], in assay [9] and in assay [10] were 1.3, 0.832 and -0.171, respectively. Moreover, in [8], the z-score is -0.31 (inactive).

As for `C=C(COC)C(=O)CC[C@@H](OC(=O)c1ccccc1-c1ccccc1C(=O)O)c1ccccc1OCCO`, the composite z-score in [1] was -0.167; in [2] it was 2.13; in assay [3] it was -0.0543; in assay [4], 1.27; in assay [5], 0.468; in assay [6], -0.189. Moreover, the figures for the composite z-score in assay [7], in assay [9] and in assay [10] were 1.12, -0.168 and -0.236, respectively. Also, in assay [8], the z-score was 0.896 (inactive).

In the case of `O=C(N1CCOCC1)[C@]1(CCS(=O)(=O)c2ccccc2)N=C(c2ccc(OCCCO)cc2)O[C@@H]1c1ccccc1`, the composite z-score in assay [1] is 0.217; in assay [2], 2.19; in assay [3], -0.0667; in [4] it was 0.479; in [5], 1.22; in [6], 1.94. The composite z-score in [7] is 1.3; in assay [9], 1.31; in assay [10], -0.0994. In addition, the z-score in assay [8] is -1.49 (inactive).

For `CC1C2C(CCCO)=CC(C3C(=O)N(C(N)=O)C(=O)C23)N1Cc1cccc(OC(F)(F)F)c1` (stereo not given), the composite z-score was -0.261 in assay [1]; 0.913 in assay [2]; -0.0558 in assay [3]; 0.767 in [4]; 0.53 in [5]; 1.18 in assay [6]. Moreover, the composite z-score in assay [7] turned out to be 1.28; in assay [9], 0.269; in assay [10] it was 0.0659. Besides, the z-score in [8] was 1.88 (inactive).

As for `C=CCNC(=O)[C@@H]1[C@H]2C(=O)O[C@H](c3ccccc3)[C@H](c3ccccc3)N2[C@H](c2ccc(OCCO)cc2)[C@@]12C(=O)N(C(=O)OCCOC)c1ccccc12`, the composite z-score is -0.156 in assay [1]; 1.08 in [2]; 0.0021 in [3]; 0.591 in [4]; 0.964 in [5]; 1.05 in assay [6]. Moreover, the composite z-score was 1.25 in assay [7], 0.954 in assay [9] and 0.0053 in assay [10]. Also, in [8], the z-score was 0.0023 (inactive).

With `CC(=O)NCCCC[C@@H]1NC(=O)[C@H]2C[C@@H](C(=O)NCCCCCN)[C@@H](c3ccc(O)cc3)N2C1=O`, the composite z-score in assay [1] was found to be 0.392; in assay [2] it was 0.861; in assay [3], 0.007; in [4], 0.198; in assay [5], 1; in assay [6], 0.0529. Also, the results for the composite z-score in [7], in assay [9] and in assay [10] were 1.2, 0.418 and 0.141, respectively. Moreover, the z-score in assay [8] was -0.248 (inactive).
